Rows were chosen to be rich in hits. Some 4.7% of all compounds tested hit in one or more screens of this group.
eIF4H inh: inhibitors of RNA binding by human eIF4H; inhibition, % at 35 µM; eIF4H fluorescence polarization binding assay; AID 2012; actives 0.94% (n = 290,000); Q15056;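 also: calls also rest on retests at 20 µM and on dose response follow-up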
Efflux pump inh: antifungal efflux pump inhibition, Nile Red retention; S. cerevisiae Candida pump triplex; inhibition, % at 10 µM; actives 0.44% (n = 330,000);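 active = plate passing quality check with inhibition over a set limit, or well fluorescence over plate mean plus 4 SD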;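 also: Nile Red retained in pooled yeast measured as flow cytometry median fluorescence; higher means more Nile Red kept so more efflux inhibition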
ALR H2O2 inh: blocks human ALR sulfhydryl oxidase activity | P55789 | purified ALR, DTT oxidation, H2O2 HRP-luminol luminescence | inhibition, % (concentration not given with the values) | actives 3.8% (n = 290,000) | AID 485317;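 active = mean replicate inhibition above about 79%, with every replicate also reaching it, limit read from the data; inconclusive = only one of the two criteria met; inactive = mean below limit and not every replicate reaching it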
Target sequence (P55789 whole entry, looked up): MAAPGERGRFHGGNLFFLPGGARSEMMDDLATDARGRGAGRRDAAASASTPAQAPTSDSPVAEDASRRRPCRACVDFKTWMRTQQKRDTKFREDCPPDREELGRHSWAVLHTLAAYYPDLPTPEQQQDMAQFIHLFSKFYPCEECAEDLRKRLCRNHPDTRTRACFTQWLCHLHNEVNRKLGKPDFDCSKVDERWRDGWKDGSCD
PABP1 MLLE inh: blocks PAM2 peptide binding to the PABP1 MLLE domain; actives 0.36% (n = 360,000); GST-MLLE / FITC-PAM2 fluorescence polarization; P11940; AID 588489; inhibition, % at 20 µM; in the data active = inhibition above about 35%, passing the limit was not always enough
PABP polyA inh: PABP-poly(A) binding inhibition; actives 1% (n = 290,000); inhibition, % at 35 µM; PABP-poly(A) RNA binding, fluorescence polarization; AID 2014; P11940;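 also: calls also rest on retests at 20 µM and on dose response follow-up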
UBC9 SUMO inh: SUMOylation inhibition; HTRF SUMOylation assay, SAE1/SAE2 + UBC9, in vitro; inhibition, % at 35 µM; actives 0.36% (n = 290,000); AID 2006; in the data active = inhibition above about 50%, passing the limit was not always enough; inconclusive = no clear call, values can overlap the other calls
Target sequence (P63279 whole entry, looked up): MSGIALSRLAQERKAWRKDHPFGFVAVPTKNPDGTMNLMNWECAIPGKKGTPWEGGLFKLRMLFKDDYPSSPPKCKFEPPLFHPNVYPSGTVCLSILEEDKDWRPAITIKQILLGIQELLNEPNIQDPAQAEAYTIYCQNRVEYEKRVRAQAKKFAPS
A number is an active result; - = inactive; ? = inconclusive; . = no result shown; + = active, no number. Unless noted, no rule for the calls is given here.

SMILES	eIF4H inh	Efflux pump inh	ALR H2O2 inh	PABP1 MLLE inh	PABP polyA inh	UBC9 SUMO inh
COC(=O)c1cc2c(-c3ccccc3)cc3ccccn3c-2c1C(=O)OC	?	-	-	-	108.6	-
O=C(Nc1ccccc1N1CCCC1)c1cccc(F)c1	-	-	98.5	-	-	-
CCCC(=O)N1CCCC1(C)C(=O)Nc1ccc2nc(C)ccc2c1 (stereo not given)	.	.	.	-	.	.
COC[C@@H]1CCCN1[C@@H]1CS(=O)(=O)N[C@H]1COCc1ccccc1	.	.	.	-	.	.
COCCNC(=O)C1(C)CCN(C(=O)c2ccc(C(F)(F)F)nc2C)C1 (stereo not given)	.	.	.	-	.	.
CC1(C)CC(=O)C2=C(C1)Nc1ccccc1NC2c1ccccn1 (stereo not given)	-	-	83	-	-	-
Cc1ccc(S(=O)(=O)CCC(=O)Nc2ccccc2N2CCCC2)cc1	.	-	98.5	-	.	.
O=C1[C@H]2[C@@H](c3ccc(C(F)(F)F)cc3)N[C@]3(CCCN(Cc4ccc(C(F)(F)F)cc4)C3=O)[C@H]2C(=O)N1Cc1ccccc1	.	.	.	-	.	.
O=C(Nc1nccs1)c1cc(Cl)nc2ccccc12	-	-	-	-	-	-
CN(C)c1ccc(CNC(=O)c2cc(S(=O)(=O)N3CCOCC3)cn2C)cc1	-	-	98	-	-	-
CCCCOC(=O)Sc1nc2ccccc2o1	-	-	93	-	-	-
Cc1nc2ccc(NC(=O)c3cc(Cl)ccn3)cc2s1	-	-	-	-	-	-
Oc1cc2ccccc2cc1-c1n[nH]c(=S)o1	-	-	96.9	-	-	-
CN(NC1CC(=O)N(c2ccccc2)C1=O)c1ccccc1 (stereo not given)	-	-	97	-	-	-
CC(=O)Nc1ccc(-n2cc(-c3ccccc3)[nH]c2=S)cc1	-	-	99.2	-	-	-
CCOc1cc(/C=N/NC(=O)CCc2n[nH]c(=O)[nH]c2=O)ccc1O	-	-	99	-	-	-
O=C(N1CCOCC1)N1c2ccccc2Sc2ccccc21	-	-	99	-	-	-
CCNS(=O)(=O)c1ccc(OC)c(C)c1	-	-	-	-	-	-
O=C(CSc1ncnc2ccccc12)Nc1cccc(S(=O)(=O)N2CCCC2)c1	-	-	99	-	-	-
O=C(CSC1=NC(=O)C(c2ccccc2)C(=O)N1)Nc1cccc(Cl)c1 (stereo not given)	-	-	98	-	-	-
CCCCn1c(SCc2nnc(-c3ccccc3)o2)nc2c1c(=O)n(C)c(=O)n2C	-	-	78	-	-	-
CC(=O)SCC(=O)N=c1sc2cc(F)ccc2n1C	-	-	99	-	-	-
O=C(CCCCCNC(=S)Nc1ccccc1)C[N+](=O)[O-]	-	-	-	-	-	-
CC(C)=C(NC(=O)c1ccccc1Br)C(=O)NCCc1nc2ccccc2[nH]1	112	-	-	-	+	-
C[C@H]1CN(c2ccccc2)C(=O)[C@@H]1CC(=O)Nc1ccc(Br)cc1	.	.	.	-	.	.
SMILES	eIF4H inh	Efflux pump inh	ALR H2O2 inh	PABP1 MLLE inh	PABP polyA inh	UBC9 SUMO inh
COC(=O)c1sccc1NC(=O)c1ccccc1C(=O)O	.	-	-	-	.	.
CCOC(=O)c1c(C)[nH]c(C(=O)N2CCN(c3ccc(OC)cc3)CC2)c1C	-	-	98	-	-	-
COc1cccc(/C=C2\SC(=S)N(CCCC(=O)Nc3cc(C)on3)C2=O)c1	?	-	-	-	18	-
Cc1ccc(NC(=O)CSc2nnc3c(n2)[nH]c2ccccc23)cc1	-	-	-	-	-	-
Cn1c(CNS(=O)(=O)c2ccc(Br)cc2)n[nH]c1=S	-	-	91	-	-	-
Cc1cc(C)nc(NS(=O)(=O)c2ccc(NS(=O)(=O)c3ccc(F)c(F)c3)cc2)n1	.	.	.	-	.	.
Cc1cccc(NC(=O)c2ccccc2OCC(=O)N2CCCC2)c1C	-	-	.	.	-	-
CC(=O)Nc1ccc(S(=O)(=O)NNC(=O)C(=O)NNc2ccccn2)cc1	-	-	.	-	-	-
COc1ccc(OC)c(S(=O)(=O)N/N=C\c2cn(CC(N)=O)c3ccccc23)c1	-	-	-	-	-	-
COc1ccccc1CCC(=O)OCC(=O)NC1CCCC1	.	-	-	-	.	.
O=C1N/C(=C/c2ccc(N3CCOCC3)o2)C(=O)N1c1ccccc1	-	-	-	-	-	-
Cc1ccc(NS(=O)(=O)c2cc3[nH]c(=O)c(=O)[nH]c3cc2C)c(C)c1	-	-	-	-	-	-
Cc1ccc(-c2nnn(CC(=O)N(CC3CCCO3)C(C(=O)NCC3CCCO3)c3ccc(F)cc3)n2)o1 (stereo not given)	-	-	-	-	-	-
Nc1ccc(S(=O)(=O)Nc2cnc3ccccc3n2)cc1	-	-	-	-	-	-
O=C(COC(=O)c1cncc(Br)c1)NC1CCCCCC1	-	-	-	-	-	-
O=S(=O)(c1ccc2c(c1)CCN2)N1CCCC1	.	-	98	-	.	.
O=C(Nc1cccc(F)c1)C1CCCN(S(=O)(=O)c2cnc[nH]2)C1 (stereo not given)	-	-	-	-	-	-
S=C(c1c[nH]c2ccc(Br)cc12)N1CCOCC1	-	-	99	-	-	-
COc1cc(CN2CCC(C(=O)NCC(C)(C)CN(C)C)CC2)ccc1OCc1ccccc1	-	-	-	-	-	-
Cc1ccc(-c2csc(=S)n2CC(=O)OCC(=O)NCc2ccco2)cc1	-	-	-	-	-	-
O=C(c1c[nH]c2ccccc12)N1CCOCC1	-	-	-	-	-	-
O=C1c2ccccc2-c2onc3ccc(NCCCn4ccnc4)c1c23	-	-	?	.	-	-
Cc1oc(-c2cccc(Cl)c2)nc1CS(=O)(=O)CC(=O)NC1CC1	-	-	90	-	-	-
O=C(COC(=O)c1ccccc1)NCC1COc2ccccc2O1 (stereo not given)	.	.	.	-	.	.
CCOC(=O)CCCCCC(=O)Nc1ccc2c(c1)C(=O)N([C@@H](C)CO)C[C@@H](C)[C@H](CN(C)S(=O)(=O)c1cccs1)OCCCC[C@H](C)O2	.	.	.	-	.	.
SMILES	eIF4H inh	Efflux pump inh	ALR H2O2 inh	PABP1 MLLE inh	PABP polyA inh	UBC9 SUMO inh
O=C(CCSc1ccc(Cl)cc1)N1CCN(c2ccc(O)cc2)CC1	-	-	100	-	-	-
O=C(Cn1cnnn1)Nc1cccc(S(=O)(=O)N2CCCCC2)c1	19	-	-	-	-	-
CCCCC(NC(=O)Cc1c(C)c2cc3c(-c4ccccc4)coc3c(C)c2oc1=O)C(=O)O (stereo not given)	-	-	98	-	-	-
CCc1nc(SCC(=O)N2c3ccccc3Sc3ccccc32)c2ccccc2n1	-	-	-	-	-	-
Cn1cc(S(=O)(=O)N2CCNCC2)cc1C(N)=O	.	-	-	-	.	.
COc1cc(/C=N/NC(=O)c2ccccn2)cc2c1OCO2	?	-	-	-	79	-
Cc1ccc2nc(NCCCO)[nH]c2c1	.	-	97.2	-	.	.
Cc1cccnc1NC(=O)C1CCN(S(=O)(=O)c2ccc3c(c2)CCC(=O)N3)CC1	-	-	90	-	-	-
COc1ccccc1-c1cc(C(=O)NC2CCN(C)CC2)c2ccc(Cl)c(C)c2n1	-	1.6	-	-	-	-
CCCOC(=O)c1ccc(Oc2c(-c3ccc(O)cc3O)n[nH]c2C)cc1	-	-	-	-	-	-
